The list is not random: actives were taken first. Their share in the collection is about 19%.
HT1080-NT tox: qHTS for induction of synthetic lethality in tumor cells producing 2HG: qHTS for the HT-1080-NT fibrosarcoma cell line; HT-1080-NT fibrosarcoma viability, CellTiter-Glo ATP luminescence, 48 h; Potency, µM (highest dose often 46.1 µM), without a hit: at the top dose activity, negative = less viability, hits mostly cytotoxic; hit rate 1.6% among 360,000; AID 686970, 2013;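 further: NT is the 2HG producing partner of a matched IDH1 knockdown line; potency means the concentration at half of the fitted maximal effect; 0% = DMSO-treated cells and -100% = media-only wells without cells; nearly all actives have a fitted effect of over 55% in size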
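Fibrosarcoma NT cells, 750 per well in 5% FBS RPMI, were exposed to compound for 48 hours. Viability: CellTiter-Glo luminescence.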
ELG1 DNA repair: qHTS screen for small molecules that inhibit ELG1-dependent DNA repair in human embryonic kidney (HEK293T) cells expressing luciferase-tagged ELG1. HEK293T ELG1-luciferase reporter, luminescence, 16 h; DNA damage induced by 5-fluorouridine. Potency, µM (doses to about 46.1 µM), for the others: top-dose activity change, negative = inhibition, hits mostly inhibitors. hit rate 2.3% among 330,000; further: potency means the concentration at half of the fitted maximal effect; nearly all actives have a fitted effect of over 55% in size
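Overnight (16 hr) co-exposure of 2,000 cells/well to 5-fluorouridine and compound at 37 °C preceded detection. Luciferase was quantified via ONE-Glo luminescence; loss of signal denotes inhibition.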
TDP1 cell CPT: qHTS for Inhibitors of human tyrosyl-DNA phosphodiesterase 1 (TDP1): qHTS in cells in presence of CPT. Potency, µM (highest dose often 46.2 µM), for the others: at the top dose activity change, negative = growth inhibition, actives largely listed as inhibitors. chicken DT40 Tdp1-/-;hTDP1 cells + 20 nM CPT, ATP luminescence, 48 h. hit rate 12% among 420,000. AID 686979, 2013; further: potency means the concentration at half of the fitted maximal effect; nearly all actives have a fitted effect of over 55% in size
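Chicken DT40 Tdp1-/- cells stably complemented with human TDP1 were seeded at 400 cells/well in medium containing 20 nM camptothecin, exposed to pin-transferred compounds, and grown at 37 °C for at least 48 hr. Viability was read as ATP luminescence.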
HT1080 IDH1KD tx: qHTS for induction of synthetic lethality in tumor cells producing 2HG: qHTS for the HT-1080-IDH1KD cell line. hit rate 2% among 360,000. HT-1080 IDH1 knockdown viability, ATP luminescence, 48 h. Potency, µM (highest dose often 46.1 µM), without a hit: top-dose activity, negative = toxicity, hits mostly cytotoxic;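 further: potency means the concentration at half of the fitted maximal effect; 0% = DMSO wells and -100% = cell-free medium wells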
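IDH1KD HT-1080 cells, 750/well, RPMI + 5% FBS; compound pinned after 2 h settling; 48 h, 37 °C; CellTiter-Glo luminescence; % activity normalised to DMSO and no-cell wells; curves fitted, classed by r2 and efficacy.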
IL1B secr inh: qHTS for Inhibitors of Inflammasome Signaling: IL-1-beta AlphaLISA Primary Screen; THP-1 LPS/ATP IL-1B secretion, AlphaLISA, 16 h; active compounds read low; activity change, % at 57.5 µM; hit rate 4.7% among 360,000; AID 743279, 2014; in the data active means activity change below about -50%; inconclusive means mostly about -30% to -49%
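Secreted IL-1B measured by AlphaLISA bead assay after 16 h compound exposure of THP-1 cells; compounds (final up to 57.5 uM) added 1 h before LPS (250 ng/mL) and ATP (1.25 mM) stimulation; lower signal means less secretion.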
TDP1 cell noCPT: qHTS for Inhibitors of human tyrosyl-DNA phosphodiesterase 1 (TDP1): qHTS in cells in absence of CPT; DT40 Tdp1-/- hTDP1 cells, no CPT, ATP luminescence, 48 h; Potency, µM (doses to about 46.2 µM), for the others: top-dose activity change, negative = growth inhibition, most hits filed as inhibitors; hit rate 15% among 420,000; AID 686978, 2013; further: potency means the concentration at half of the fitted maximal effect; nearly all actives have a fitted effect of over 55% in size
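No-CPT arm: Tdp1-/-;hTDP1 DT40 cells (400/well) plus compounds, incubated ≥48 hr at 37 °C. Readout CellTiter-Glo luminescence.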
* marks the source's active call; other numbers are inactive results; ? = inconclusive; · = no result given. Unless noted, the call rests on the fitted dose curve; in most records, active means well fitted curve in the direction sought with a large enough effect; inconclusive means small, poorly fitted or top-dose-only effect, or another doubt; inactive means no such curve, though single readings can be large; an effect the other way counts as inactive or inconclusive. Unless noted, on the % scale 0 is the no-effect control and ±100 the full control effect.

SMILES | HT1080-NT tox | ELG1 DNA repair | TDP1 cell CPT | HT1080 IDH1KD tx | IL1B secr inh | TDP1 cell noCPT
CCOC(=O)/C(=C/C=C1\Sc2ccccc2N1CC)C(C)=O | 0.4% | ? | 20.6µM* | -4.4% | -69.3* | 20.6µM*
CC(C)(C)S(=O)(=O)N1C[C@H]2C(=CC[C@@H]3C(=O)N(c4ccccc4)C(=O)[C@@H]32)[C@H]1CCO | 7.1% | · | -27.2% | 8.2% | 22.4 | ?
CNc1nc(Nc2ccc(C)c(Cl)c2)c2cnn(C)c2n1 | -24.8% | ? | 23.1µM* | ? | -26.3 | 14.6µM*
CC(C)c1ccc(NC2=CC(=O)CC(C)(C)C2)cc1 | 16.3% | ? | -3.7% | -2.7% | -10.7 | -15.6%
COc1ccccc1/C=C/c1nc2ccccc2c(=O)o1 | -5.4% | · | -7.5% | -18.2% | 0.7 | -19.0%
COc1ccccc1NC(=O)c1sc2ncn(Cc3ccccc3Cl)c(=O)c2c1C | · | · | -5.1% | · | · | ?
O=C(Cn1cnc2c(NCc3ccccc3)ncnc21)NCc1ccccc1 | 8.2µM* | ? | 4.11µM* | 6.51µM* | 85.2 | 2.91µM*
CC(Oc1ccc(C#N)cc1)C(=O)NC1CCCC1 (centres undefined) | 1.6% | 17.5% | 7.8% | 5.2% | 6.6 | -11.6%
CCn1c2ccccc2c2cc(CN3CCN(Cc4cc(OC)ccc4O)CC3)ccc21 | ? | ? | 25.9µM* | ? | -83.7* | ?
COc1ccc(C)cc1NC(=O)c1ccccc1NS(=O)(=O)c1ccc(Cl)s1 | ? | ? | 8.2µM* | 16.4µM* | ? | 6.51µM*
O=C(NCCCN1CCOCC1)c1ccc(-n2nc(C(F)(F)F)cc2-c2cccs2)cc1 | ? | 14.6µM* | 18.4µM* | 23.1µM* | -86.8* | 18.4µM*
CC1CCC(NC(=O)Cn2c(=O)oc3cc(S(=O)(=O)N4CCCC4)ccc32)CC1 (centres undefined) | -0.9% | 9.0% | -11.8% | -6.8% | 11.8 | -20.5%
Cc1nn(-c2ccccc2)c2sc(C(=O)N3CCc4ccccc4C3)cc12 | -27.8% | ? | ? | ? | ? | 23.1µM*
CC1CC(C)CN(C(=O)CCC(=O)Nc2nnc(C3CCCCC3)s2)C1 (centres undefined) | ? | -6.4% | ? | 9.4% | 8.8 | ?
Cc1cccc(C)c1NC(=O)C(CCc1ccccc1)n1c(=O)c(-c2cc3ccccc3[nH]2)nc2ccccc21 (centres undefined) | ? | · | 7.31µM* | ? | -12.5 | 6.51µM*
CNC(=O)c1sc2ncccc2c1-n1cccc1 | · | · | -22.4% | · | · | ?
O=C(/C=C/c1ccco1)NC(=S)Nc1cccc([N+](=O)[O-])c1 | 20.6µM* | 3.8% | ? | 13µM* | -6.7 | 14.6µM*
O=C(Nc1c2c(nn1-c1ccc(Cl)cc1)CS(=O)(=O)C2)c1cccc(Cl)c1 | · | · | 16.4µM* | · | · | 20.6µM*
CC(C)(C)c1nn2cnnc2n(/N=C/c2ccc(O)cc2)c1=O | 22.0% | 11.9% | 0.3% | 19.9% | 4.4 | -1.5%
CCc1ccc(NC(=O)Cn2c(=O)oc3cc(S(=O)(=O)N4CCCCCC4)ccc32)cc1 | · | · | 11.6µM* | · | · | 9.2µM*
